Consider 39 compounds from PubChem BioAssay (NCATS).

Results with a measured potency or affinity are listed apart. Unmarked numbers belong to inactive results. The rule behind the calls is not given here.
Note: 0% is about no effect.

For this test the following is noted: Ebola virus entry assay, green fluorescence channel.
Consider `CC(C)=CCC/C(C)=C/CO`, for which the efficacy is -28.2%.
Take `COc1cc(C=O)ccc1O`: the efficacy was -12.7%.
With `NCCNCCNCCNCCN`, the efficacy was -17.9%.
On to `CCN(CC)CCNC(=O)c1cc(S(C)(=O)=O)ccc1OC`, for which the efficacy was -10.9%.
Next, `O=c1cc(O)c(Cl)c[nH]1`: -17.7%; `CCOC(=O)Oc1ccc(CCNC(=O)[C@H](CCSC)NC(C)=O)cc1OC(=O)OCC`: -12.4%; `Cc1ccc(C(C)C)c(O)c1`: -16.9%.
Next, `CC(C)CCOC(=O)c1ccc(N(C)C)cc1`: -19.6%; `COC(=O)CCCCC(CCSS/C(CCO)=C(\C)N(C=O)Cc1cnc(C)nc1N)SC(C)=O` (centres undefined): -13.6%.
Turning to `Cc1ncc(CO)c(CN)c1O`, the efficacy is -11.8%.
Next, `Oc1ccccc1-c1nnco1`: 7.99%.
The same measure for `CCCCCCCCCCCCCCCCN`: -37.3%; for `CCn1nc(C(=O)O)c(=O)c2cc3c(cc21)OCO3`: 37.2%.
Take `O=C(O)c1ccc(=O)[nH]c1`: the efficacy was -14.8%.
The same measure for `O=C(O)c1cc(-c2ccccc2)nc2ccccc12`: -14.9%; for `CC(=O)C1CCOC1=O` (centres undefined): 6.81%; for `Nc1ccc(C(=O)Nc2ccccc2N)cc1`: -27%.
Turning to `CC(=O)Oc1cccc2c1C(=O)c1c(OC(C)=O)cc(C(=O)O)cc1C2=O`, the efficacy is -17.1%.
For the compound `Cc1cccc(C)c1NC(=O)c1cc(S(N)(=O)=O)c(Cl)cc1O`, the efficacy is -19.2%.
Regarding `CC(=O)N(c1onc(C)c1C)S(=O)(=O)c1ccc(N)cc1`, the efficacy is -8.94%.
The same measure for `Cc1ncc([N+](=O)[O-])n1CC(C)O` (centres undefined): -13.9%; for `COc1c2occc2c(OC)c2c(=O)cc(C)oc12`: 13.6%; for `CCS(=O)(=O)c1ccc(OC)c(C(=O)OC)c1`: 18.9%.
Next, `COc1nccnc1NS(=O)(=O)c1ccc(N)cc1`: -13.7%; `Nc1ccc([N+](=O)[O-])c(C(F)(F)F)c1`: -37.2%; `CCCCCCCCCCCCCCCC(=O)OC(C)C`: 10.3%.
In the case of `CC(C)(C)NCC(O)c1cc(Cl)c(N)c(C(F)(F)F)c1` (centres undefined), the efficacy is 12.5%.
In the case of `CN1C(C)(C)CCCC1(C)C`, the efficacy was 14.2%.
The same measure for `CC(C)(C)C1CCC(CC2=C(O)c3ccccc3C(=O)C2=O)CC1` (centres undefined): -22.8%.
On to `COc1cc(C(=O)OC(COCCC(C)C)CN2CCOCC2)cc(OC)c1OC` (centres undefined), for which the efficacy was 27.7%.
Next, `CC(=O)c1cc2ccccc2s1`: -31.8%; `NC(=O)N[C@@H](CCC(=O)O)C(=O)O`: -11.5%; `CCN(Cc1ccncc1)C(=O)C(CO)c1ccccc1` (centres undefined): -24.3%.
In the case of `CCCc1c2oc(C(=O)O)cc(=O)c2cc2c(=O)cc(C(=O)O)n(CC)c12`, the efficacy was 16%.
The same measure for `O=c1[nH]c2ccccc2n1C1CCNCC1`: -18%; for `O=C1CC[C@H](C(=O)N2CCCCC2)N1`: -19.2%.
`O=C(O)c1ccc(S(=O)(=O)N(Cl)Cl)cc1`: the efficacy was -27.5%.
Turning to `Cc1ccc(C(=O)C(C)CN2CCCCC2)cc1` (centres undefined), the efficacy is -18.5%.
Next, `C[C@@H](CN1CC(=O)NC(=O)C1)N1CC(=O)NC(=O)C1`: 17.9%.
